These results are taken from paper PMC7862700, “An all-to-all approach to the identification of sequence-specific readers for epigenetic DNA modifications on cytosine”.

Assay in all cases: DAPPL (digital affinity profiling via proximity ligation, sequencing); 10 mM Tris-HCl pH 7.5, 50 mM NaCl, 1 mM DTT, 4% glycerol, room temperature, 30 min; GST-TFs on glutathione beads, 16-mer random dsDNA library, 0.1% formaldehyde crosslink after washing; high values mean tight binding
Assay [1] deals with T1, FEV (Homo sapiens, UniProt Q99581 1-238).
T1 sequence: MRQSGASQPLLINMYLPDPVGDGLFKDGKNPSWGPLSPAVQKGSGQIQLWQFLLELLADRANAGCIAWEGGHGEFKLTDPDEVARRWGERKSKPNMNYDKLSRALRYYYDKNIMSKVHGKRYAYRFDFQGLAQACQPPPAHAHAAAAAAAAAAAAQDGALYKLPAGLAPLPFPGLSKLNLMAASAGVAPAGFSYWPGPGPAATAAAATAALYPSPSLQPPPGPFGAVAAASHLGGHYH
Particulars: protein: recombinant; tags: N-terminal GST; dsDNA, one strand shown. The method, boiled down:
(§1)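 Yeast served to express human transcription factors as GST fusions, which were then captured on glutathione beads and labelled with DNA barcodes. Pooled with a tag-only sample, they were incubated with 200 nmole of a 16-mer random double-stranded DNA library for 30 min at room temperature in Tris/NaCl/DTT/glycerol buffer, washed, crosslinked with 0.1% formaldehyde, ligated by proximity, amplified by PCR and sequenced. Dividing each hexamer's read frequency for a factor by its frequency for the tag-only sample gives the binding signal.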

The target of assay [2] is ETV5 (Homo sapiens, UniProt P41161 1-510). To be noted: protein: recombinant; tags: N-terminal GST; dsDNA, one strand shown. Summed up:
as §1

Assay [3] concerns the target HSF1 (Homo sapiens, UniProt Q00613 1-529). To be noted: protein: recombinant; tags: N-terminal GST; chain copies: 3; dsDNA, one strand shown. The method, boiled down: as §1
Assay [4] addresses T2, SPIC (Homo sapiens, UniProt Q8N5J4 1-248).
T2 sequence: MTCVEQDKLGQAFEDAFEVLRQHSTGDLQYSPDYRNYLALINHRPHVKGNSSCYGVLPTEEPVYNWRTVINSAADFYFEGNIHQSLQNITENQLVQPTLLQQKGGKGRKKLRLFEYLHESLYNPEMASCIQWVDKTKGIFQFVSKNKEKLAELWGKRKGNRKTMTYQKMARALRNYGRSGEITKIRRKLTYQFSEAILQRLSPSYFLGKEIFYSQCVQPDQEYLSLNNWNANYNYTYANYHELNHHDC
Particulars: protein: recombinant; tags: N-terminal GST; dsDNA, one strand shown. Summed up: as §1

Assay [5] concerns the target ELF4 (Homo sapiens, UniProt Q99607 1-663). To be noted: protein: recombinant; tags: N-terminal GST; dsDNA, one strand shown. The method, boiled down:
as §1

Assay [6] deals with T3, ELK4 (Homo sapiens, UniProt P28324-2 1-405).
T3 sequence: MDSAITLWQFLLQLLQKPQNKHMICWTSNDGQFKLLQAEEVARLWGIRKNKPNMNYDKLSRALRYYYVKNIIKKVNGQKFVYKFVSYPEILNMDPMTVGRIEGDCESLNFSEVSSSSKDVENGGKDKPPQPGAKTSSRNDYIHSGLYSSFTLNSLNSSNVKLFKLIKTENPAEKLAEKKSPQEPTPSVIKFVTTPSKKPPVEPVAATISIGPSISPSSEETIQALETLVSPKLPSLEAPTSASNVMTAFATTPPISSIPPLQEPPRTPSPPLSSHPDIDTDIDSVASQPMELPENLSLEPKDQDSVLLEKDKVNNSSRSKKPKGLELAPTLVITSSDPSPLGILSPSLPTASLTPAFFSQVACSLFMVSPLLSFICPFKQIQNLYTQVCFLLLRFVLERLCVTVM
Particulars: protein: recombinant; tags: N-terminal GST; dsDNA, one strand shown. Summed up: as §1

The target in assay [7] is T4, ETV2 (Homo sapiens, UniProt O00321 1-342).
T4 sequence: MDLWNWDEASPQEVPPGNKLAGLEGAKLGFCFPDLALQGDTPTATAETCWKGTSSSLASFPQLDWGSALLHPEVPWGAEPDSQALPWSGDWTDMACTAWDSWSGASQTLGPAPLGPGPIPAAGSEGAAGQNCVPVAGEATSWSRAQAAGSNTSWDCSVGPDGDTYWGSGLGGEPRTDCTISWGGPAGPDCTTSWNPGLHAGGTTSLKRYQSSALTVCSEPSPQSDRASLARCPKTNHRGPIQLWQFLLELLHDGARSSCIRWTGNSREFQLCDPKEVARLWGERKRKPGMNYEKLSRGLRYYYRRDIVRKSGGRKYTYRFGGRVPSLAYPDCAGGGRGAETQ
To be noted: protein: recombinant; tags: N-terminal GST; dsDNA, one strand shown. The method, boiled down:
as §1

The target in assay [8] is T5, ELF3 (Homo sapiens, UniProt P78545 1-371).
T5 sequence: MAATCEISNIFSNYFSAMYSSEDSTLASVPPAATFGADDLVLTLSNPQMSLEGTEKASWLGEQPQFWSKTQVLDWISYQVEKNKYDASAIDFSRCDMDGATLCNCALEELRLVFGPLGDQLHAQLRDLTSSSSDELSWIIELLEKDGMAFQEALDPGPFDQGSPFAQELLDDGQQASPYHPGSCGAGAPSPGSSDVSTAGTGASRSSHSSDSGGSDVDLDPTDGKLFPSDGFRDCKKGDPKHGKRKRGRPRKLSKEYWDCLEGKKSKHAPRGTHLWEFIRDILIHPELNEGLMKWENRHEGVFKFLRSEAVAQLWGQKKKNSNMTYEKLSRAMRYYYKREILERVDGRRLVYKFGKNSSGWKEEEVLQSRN
Particulars: protein: recombinant; tags: N-terminal GST; dsDNA, one strand shown. Summed up:
as §1

Assay [9] concerns the target CRX (Homo sapiens, UniProt O43186 1-299). To be noted: protein: recombinant; tags: N-terminal GST; dsDNA, one strand shown. The method, boiled down:
as §1

For assay [10], the target named is ETV1 (Homo sapiens, UniProt P50549 1-477). To be noted: protein: recombinant; tags: N-terminal GST; dsDNA, one strand shown. The method, boiled down:
as §1

Chain of HSF1 (Q00613 whole entry): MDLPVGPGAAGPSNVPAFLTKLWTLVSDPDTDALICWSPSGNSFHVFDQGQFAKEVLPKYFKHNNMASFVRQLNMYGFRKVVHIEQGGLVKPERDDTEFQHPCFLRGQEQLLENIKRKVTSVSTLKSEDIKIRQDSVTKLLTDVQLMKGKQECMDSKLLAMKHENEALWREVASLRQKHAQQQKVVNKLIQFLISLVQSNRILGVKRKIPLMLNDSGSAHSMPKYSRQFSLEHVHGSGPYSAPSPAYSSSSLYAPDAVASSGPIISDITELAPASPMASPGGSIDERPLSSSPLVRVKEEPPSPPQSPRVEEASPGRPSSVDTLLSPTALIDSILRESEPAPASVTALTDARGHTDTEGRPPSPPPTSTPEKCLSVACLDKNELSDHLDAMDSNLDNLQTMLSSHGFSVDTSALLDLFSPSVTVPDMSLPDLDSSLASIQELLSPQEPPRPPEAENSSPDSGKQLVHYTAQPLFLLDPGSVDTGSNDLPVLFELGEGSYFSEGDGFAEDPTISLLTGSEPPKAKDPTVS
Chain of ETV5 (P41161 whole entry): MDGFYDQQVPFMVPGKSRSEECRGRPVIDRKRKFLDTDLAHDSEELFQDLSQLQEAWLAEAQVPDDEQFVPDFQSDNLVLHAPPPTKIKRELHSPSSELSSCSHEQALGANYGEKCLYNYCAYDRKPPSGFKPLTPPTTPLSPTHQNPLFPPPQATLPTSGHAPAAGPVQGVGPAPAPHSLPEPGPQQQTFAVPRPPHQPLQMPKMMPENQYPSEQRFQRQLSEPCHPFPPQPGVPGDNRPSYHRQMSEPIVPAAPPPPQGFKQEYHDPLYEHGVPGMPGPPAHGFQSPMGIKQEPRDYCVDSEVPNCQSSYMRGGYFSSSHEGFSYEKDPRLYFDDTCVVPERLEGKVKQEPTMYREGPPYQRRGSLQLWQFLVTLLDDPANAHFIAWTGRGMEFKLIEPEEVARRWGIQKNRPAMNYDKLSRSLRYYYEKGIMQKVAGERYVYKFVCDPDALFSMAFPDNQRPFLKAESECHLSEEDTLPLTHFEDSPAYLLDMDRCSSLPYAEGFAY
Chain of CRX (O43186 whole entry): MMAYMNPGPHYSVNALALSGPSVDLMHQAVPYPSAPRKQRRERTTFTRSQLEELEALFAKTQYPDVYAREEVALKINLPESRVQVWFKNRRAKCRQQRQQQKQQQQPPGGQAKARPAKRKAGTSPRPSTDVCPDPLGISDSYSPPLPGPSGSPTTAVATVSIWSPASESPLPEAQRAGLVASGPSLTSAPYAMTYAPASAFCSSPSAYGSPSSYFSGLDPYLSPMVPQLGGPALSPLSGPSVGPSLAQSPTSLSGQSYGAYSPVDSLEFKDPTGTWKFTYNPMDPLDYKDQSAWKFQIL
Chain of ELF4 (Q99607 whole entry): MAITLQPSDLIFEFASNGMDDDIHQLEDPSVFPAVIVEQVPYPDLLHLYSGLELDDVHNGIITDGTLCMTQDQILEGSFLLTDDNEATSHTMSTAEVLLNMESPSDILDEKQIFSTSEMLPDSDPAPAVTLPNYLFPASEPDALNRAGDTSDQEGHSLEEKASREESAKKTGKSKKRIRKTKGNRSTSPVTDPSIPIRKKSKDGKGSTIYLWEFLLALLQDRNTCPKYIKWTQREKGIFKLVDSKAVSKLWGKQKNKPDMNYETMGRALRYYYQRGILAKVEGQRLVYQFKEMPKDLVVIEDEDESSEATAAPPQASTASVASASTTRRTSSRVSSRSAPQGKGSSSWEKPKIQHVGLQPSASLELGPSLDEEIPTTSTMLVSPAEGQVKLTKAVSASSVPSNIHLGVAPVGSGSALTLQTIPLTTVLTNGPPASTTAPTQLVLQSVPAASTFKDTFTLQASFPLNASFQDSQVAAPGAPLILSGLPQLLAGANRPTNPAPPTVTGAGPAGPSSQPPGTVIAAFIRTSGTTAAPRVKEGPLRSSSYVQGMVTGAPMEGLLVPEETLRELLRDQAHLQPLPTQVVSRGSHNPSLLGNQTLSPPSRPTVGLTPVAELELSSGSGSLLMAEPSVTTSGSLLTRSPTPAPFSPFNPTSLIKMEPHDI
Chain of ETV1 (P50549 whole entry): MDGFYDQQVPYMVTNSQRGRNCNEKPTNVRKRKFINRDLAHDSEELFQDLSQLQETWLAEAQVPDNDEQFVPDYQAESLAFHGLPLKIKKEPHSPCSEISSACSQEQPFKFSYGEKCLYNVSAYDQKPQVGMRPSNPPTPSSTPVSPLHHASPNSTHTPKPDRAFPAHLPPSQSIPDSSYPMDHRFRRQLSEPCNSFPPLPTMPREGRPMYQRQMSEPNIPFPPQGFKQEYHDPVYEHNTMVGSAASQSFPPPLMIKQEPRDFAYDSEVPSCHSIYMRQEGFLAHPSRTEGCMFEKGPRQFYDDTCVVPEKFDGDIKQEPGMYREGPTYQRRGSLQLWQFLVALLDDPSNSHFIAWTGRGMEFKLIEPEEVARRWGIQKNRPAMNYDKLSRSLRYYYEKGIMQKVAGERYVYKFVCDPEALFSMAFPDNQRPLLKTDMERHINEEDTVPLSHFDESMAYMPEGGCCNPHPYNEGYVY

For ATTACG, the binding signal in assay [1] was 1.16 fold enrichment (6-mer frequency, TF over GST control); in assay [2], 1.26 fold enrichment (6-mer frequency, TF over GST control); in assay [3] it was 1.54 fold enrichment (6-mer frequency, TF over GST control); in [4] it was 1.02 fold enrichment (6-mer frequency, TF over GST control); in assay [5], 1.14 fold enrichment (6-mer frequency, TF over GST control); in [6] it was 1.28 fold enrichment (6-mer frequency, TF over GST control). In addition, the binding signal in [7] was 1.17 fold enrichment (6-mer frequency, TF over GST control); in [8] it was 1.14 fold enrichment (6-mer frequency, TF over GST control); in [9] it was 2.19 fold enrichment (6-mer frequency, TF over GST control); in [10] it was 1.26 fold enrichment (6-mer frequency, TF over GST control).

In the case of AGCCCT, the binding signal in assay [1] was 1.14 fold enrichment (6-mer frequency, TF over GST control); in assay [2] it was 1.08 fold enrichment (6-mer frequency, TF over GST control); in assay [3], 1.09 fold enrichment (6-mer frequency, TF over GST control); in [4], 1.25 fold enrichment (6-mer frequency, TF over GST control); in assay [5], 1.06 fold enrichment (6-mer frequency, TF over GST control); in [6] it was 1.14 fold enrichment (6-mer frequency, TF over GST control). Also, the binding signal in assay [7] is 1.18 fold enrichment (6-mer frequency, TF over GST control); in [8] it was 1.1 fold enrichment (6-mer frequency, TF over GST control); in assay [9] it was 1.25 fold enrichment (6-mer frequency, TF over GST control); in [10], 1.05 fold enrichment (6-mer frequency, TF over GST control).

With TATCCC, the binding signal in assay [1] is 1.59 fold enrichment (6-mer frequency, TF over GST control); in assay [2], 1.64 fold enrichment (6-mer frequency, TF over GST control); in [3], 1.61 fold enrichment (6-mer frequency, TF over GST control); in assay [4], 1.6 fold enrichment (6-mer frequency, TF over GST control); in [5], 1.54 fold enrichment (6-mer frequency, TF over GST control); in [6] it was 1.64 fold enrichment (6-mer frequency, TF over GST control). Moreover, the binding signal in [7] was 1.44 fold enrichment (6-mer frequency, TF over GST control); in assay [8], 1.83 fold enrichment (6-mer frequency, TF over GST control); in [9], 2.22 fold enrichment (6-mer frequency, TF over GST control); in [10] it was 1.39 fold enrichment (6-mer frequency, TF over GST control).

In the case of CCTCTC, the binding signal in assay [1] was 1.36 fold enrichment (6-mer frequency, TF over GST control); in [2] it was 1.34 fold enrichment (6-mer frequency, TF over GST control); in [3], 1.23 fold enrichment (6-mer frequency, TF over GST control); in [4] it was 1.46 fold enrichment (6-mer frequency, TF over GST control); in assay [5] it was 1.48 fold enrichment (6-mer frequency, TF over GST control); in [6], 1.36 fold enrichment (6-mer frequency, TF over GST control). Further, the binding signal in assay [7] is 1.44 fold enrichment (6-mer frequency, TF over GST control); in assay [8] it was 1.5 fold enrichment (6-mer frequency, TF over GST control); in assay [9] it was 1.16 fold enrichment (6-mer frequency, TF over GST control); in assay [10] it was 1.42 fold enrichment (6-mer frequency, TF over GST control).

Take GATATT: the binding signal in assay [1] is 1.04 fold enrichment (6-mer frequency, TF over GST control); in assay [2] it was 1.14 fold enrichment (6-mer frequency, TF over GST control); in assay [3], 1.18 fold enrichment (6-mer frequency, TF over GST control); in assay [4], 1.12 fold enrichment (6-mer frequency, TF over GST control); in assay [5] it was 1.12 fold enrichment (6-mer frequency, TF over GST control); in [6], 1.15 fold enrichment (6-mer frequency, TF over GST control). The binding signal in [7] is 1.24 fold enrichment (6-mer frequency, TF over GST control); in assay [8], 1.07 fold enrichment (6-mer frequency, TF over GST control); in assay [9], 1.31 fold enrichment (6-mer frequency, TF over GST control); in [10] it was 1.1 fold enrichment (6-mer frequency, TF over GST control).

With CTGATC, the binding signal was 1.31 fold enrichment (6-mer frequency, TF over GST control) in [1]; 1.29 fold enrichment (6-mer frequency, TF over GST control) in [2]; 1.53 fold enrichment (6-mer frequency, TF over GST control) in assay [3]; 1.57 fold enrichment (6-mer frequency, TF over GST control) in [4]; 1.41 fold enrichment (6-mer frequency, TF over GST control) in assay [5]; 1.39 fold enrichment (6-mer frequency, TF over GST control) in assay [6]. For the same sequence, the binding signal was 1.13 fold enrichment (6-mer frequency, TF over GST control) in [7]; 1.25 fold enrichment (6-mer frequency, TF over GST control) in assay [8]; 1.95 fold enrichment (6-mer frequency, TF over GST control) in [9]; 1.43 fold enrichment (6-mer frequency, TF over GST control) in assay [10].

Turning to CCTCGC, the binding signal in assay [1] is 1.37 fold enrichment (6-mer frequency, TF over GST control); in [2] it was 1.51 fold enrichment (6-mer frequency, TF over GST control); in [3], 1.36 fold enrichment (6-mer frequency, TF over GST control); in assay [4] it was 1.46 fold enrichment (6-mer frequency, TF over GST control); in assay [5] it was 1.6 fold enrichment (6-mer frequency, TF over GST control); in [6], 1.62 fold enrichment (6-mer frequency, TF over GST control). The binding signal in assay [7] is 1.6 fold enrichment (6-mer frequency, TF over GST control); in [8], 1.56 fold enrichment (6-mer frequency, TF over GST control); in assay [9], 1.16 fold enrichment (6-mer frequency, TF over GST control); in assay [10], 1.54 fold enrichment (6-mer frequency, TF over GST control).
